Test systems include HCT-15 colon; HT29 colon; SNB-75 CNS; SNB-19 CNS; U251 CNS; PC-3 prostate; SK-MEL-5 melanoma; UACC-62 melanoma; LOX IMVI melanoma; SK-MEL-28 melanoma; EKVX NSCLC; SN12C renal; UO-31 renal; TK-10 renal; ACHN renal; CAKI-1 renal; A498 renal; CCRF-CEM leukemia; MOLT-4 leukemia.
Test in all cases: NCI-60 one-dose screen, 48 h (100 = growth as untreated, 0 = no growth, -100 = all killed)
Conditions in all cases: 10 µM unless noted

SMILES strings stand for the structures. This is part of a sample that, as a whole, favours compounds with a hit. Of some 83,000 tested, about 20% had one in any assay.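 Plates (96-well) were seeded with cells, treated with compound at one concentration, and incubated for 48 hours before percent growth was determined.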 A number with no mark means an inactive call. Activity calls are given as the source filed them. How the source made its calls: active means growth percent below 10; inactive means the rest.

Take `CCCS(=O)(=O)Nc1ccc(F)c(C(=O)c2c[nH]c3ncc(-c4ccc(Cl)cc4)cc23)c1F`: the growth with HCT-15 colon was 28.4%; in the assay with HT29 colon, 4.44% (active); in the assay with SNB-75 CNS, 8.13% (active); with SNB-19 CNS it was 40.4%; in the assay on U251 CNS, 18.5%; in the assay on PC-3 prostate it was 21.8%. Moreover, the growth in the assay on SK-MEL-5 melanoma is 15.9%; in the assay on UACC-62 melanoma, -22.6% (active); in the assay on LOX IMVI melanoma it was 16.5%; in the assay with SK-MEL-28 melanoma it was 1.65% (active); in the assay with EKVX NSCLC, 43.1%; with SN12C renal, 49.6%. The growth was 19.5% in the assay with UO-31 renal; 23.8% with TK-10 renal; 24.4% in the assay on ACHN renal; 12.1% in the assay on CAKI-1 renal; -1.82% (active) in the assay with A498 renal; 26.9% in the assay on CCRF-CEM leukemia. Besides, the growth in the assay with MOLT-4 leukemia was 15.6%.

Consider `CCCCCCCC12Cc3ccccc3C1=Nc1c(c3ccccc3n1C)C2=O` (configuration not stated), for which the growth with HCT-15 colon was 91.7%; in the assay on HT29 colon, 58.8%; in the assay on SNB-75 CNS it was 89.2%; in the assay on SNB-19 CNS it was 95%; with U251 CNS, 88.5%; with PC-3 prostate, 78.2%. The growth in the assay with SK-MEL-5 melanoma is 90.8%; in the assay with UACC-62 melanoma, 74.8%; in the assay with LOX IMVI melanoma, 87.8%; with SK-MEL-28 melanoma, 113%; with EKVX NSCLC it was 98.8%; with SN12C renal, 92.1%. The growth with UO-31 renal is 57.5%; with TK-10 renal, 102%; in the assay with ACHN renal, 93.3%; with CAKI-1 renal, 79.7%; with A498 renal, 86.4%; in the assay with CCRF-CEM leukemia, 83.6%. In the assay on MOLT-4 leukemia, the growth is 78.3%.

In the case of `Cc1csc(-c2nnc(Nc3ccc(Oc4ncccc4-c4ccnc(N)n4)cc3)c3ccccc23)c1`, the growth is 37.6% with HCT-15 colon; 10.1% with HT29 colon; 61.9% in the assay on SNB-75 CNS; 43.3% in the assay with SNB-19 CNS; 37.7% in the assay on U251 CNS; 59.9% in the assay on PC-3 prostate. The growth in the assay with SK-MEL-5 melanoma is 54.1%; in the assay with UACC-62 melanoma, 21.1%; in the assay on LOX IMVI melanoma, 25.7%; with SK-MEL-28 melanoma it was 18.9%; in the assay with EKVX NSCLC, 64.8%; with SN12C renal, 52.1%. The growth in the assay on UO-31 renal was 32.4%; with TK-10 renal, 39.7%; in the assay on ACHN renal, 38.8%; in the assay with CAKI-1 renal, 50.8%; in the assay on A498 renal it was 56.1%; in the assay with CCRF-CEM leukemia, 25.1%. Moreover, in the assay on MOLT-4 leukemia, the growth is 32.3%.

As to `C=CCN(/C=C1/C(=O)O[C@H](COC)[C@@]2(C)C1=C(O)C(=O)C1=C2[C@H](OC(C)=O)C[C@]2(C)C(=O)CC[C@@H]12)CC=C`, the growth with HCT-15 colon was 24.2%; in the assay with HT29 colon, 13.7%; in the assay with SNB-75 CNS it was -25.3% (active); in the assay on SNB-19 CNS, 26.2%; with U251 CNS it was 21.1%; with PC-3 prostate, 18.6%. The growth is 7.65% (active) in the assay on SK-MEL-5 melanoma; -21% (active) in the assay on UACC-62 melanoma; 20.3% in the assay with LOX IMVI melanoma; 24.4% with SK-MEL-28 melanoma; 21.8% in the assay on EKVX NSCLC; 30.2% in the assay on SN12C renal. Besides, the growth in the assay with UO-31 renal is 3.12% (active); with TK-10 renal, 3.59% (active); with ACHN renal, 24.7%; in the assay on CAKI-1 renal, 8.92% (active); in the assay on A498 renal it was -66.8% (active); with CCRF-CEM leukemia it was 12.8%. Also, the growth in the assay on MOLT-4 leukemia is -2.31% (active).

On to `CN1CCN(CCCOc2cccc3nc(Nc4ccc(Cl)c(C(F)(F)F)c4)ccc23)CC1`, for which the growth with HCT-15 colon is -49.6% (active); with HT29 colon it was -58.9% (active); in the assay with SNB-75 CNS, -3.73% (active); in the assay with SNB-19 CNS it was 20.8%; in the assay with U251 CNS, -22.7% (active); in the assay on PC-3 prostate, 14.6%. The growth in the assay on SK-MEL-5 melanoma was 41.5%; in the assay on UACC-62 melanoma it was -29% (active); in the assay with LOX IMVI melanoma, -95% (active); in the assay on SK-MEL-28 melanoma, -45.2% (active); in the assay with EKVX NSCLC, 44.5%; in the assay on SN12C renal, 28.3%. The growth was 28.6% in the assay on UO-31 renal; -66.5% (active) in the assay with TK-10 renal; -69.3% (active) with ACHN renal; 48.9% in the assay on CAKI-1 renal; 30.8% in the assay with A498 renal; -24.7% (active) with CCRF-CEM leukemia. In addition, the growth in the assay on MOLT-4 leukemia is -57.6% (active).

As for `Cc1c(Cn2c(C)nc3c(C(=O)O)cc(N4CCOCC4)cc32)cccc1C(F)(F)F`, the growth in the assay with HCT-15 colon was 44.5%; in the assay on HT29 colon, 69.5%; with SNB-75 CNS, 61.3%; in the assay on SNB-19 CNS it was 118%; with U251 CNS, 104%; in the assay on PC-3 prostate, 68.2%. For the same molecule, the growth with SK-MEL-5 melanoma is 104%; in the assay with UACC-62 melanoma, 65.5%; with LOX IMVI melanoma, 101%; in the assay on SK-MEL-28 melanoma, 80.9%; in the assay with EKVX NSCLC it was 101%; in the assay with SN12C renal, 95.7%. Also, the growth with UO-31 renal was 47%; in the assay on TK-10 renal, 84.1%; in the assay with ACHN renal, 77.1%; with CAKI-1 renal, 91.7%; in the assay on A498 renal, -17% (active); in the assay with CCRF-CEM leukemia, 79.6%. The growth with MOLT-4 leukemia was 60.2%.

For the molecule `N[C@@H]1CCCN(c2c(/C=C3\SC(=O)NC3=O)cccc2-c2ccccc2)C1`, the growth in the assay on HCT-15 colon is 63.9%; in the assay on HT29 colon, 55%; in the assay on SNB-75 CNS, -14.1% (active); with SNB-19 CNS it was 1.97% (active); in the assay on U251 CNS it was 13.9%; with PC-3 prostate, 47.5%. In addition, the growth in the assay with SK-MEL-5 melanoma is 55%; in the assay with UACC-62 melanoma, 62.2%; in the assay on LOX IMVI melanoma it was 72.6%; in the assay with SK-MEL-28 melanoma it was 73.8%; in the assay with EKVX NSCLC, 62.6%; in the assay with SN12C renal it was 65%. Besides, the growth in the assay on UO-31 renal was 31.9%; in the assay on TK-10 renal, 78.6%; with ACHN renal, 73.2%; with CAKI-1 renal it was 73.6%; in the assay with A498 renal it was 75%; in the assay with CCRF-CEM leukemia it was 55.3%. In the assay with MOLT-4 leukemia, the growth is 31.1%.

In the case of `O=C(NOCCO)c1cc(CN2OCCCC2=O)c(F)c(F)c1Nc1ccc(I)cc1F`, the growth was 50.6% in the assay with HCT-15 colon; 8.15% (active) in the assay with HT29 colon; 71.5% in the assay on SNB-75 CNS; 51.8% in the assay on SNB-19 CNS; 40.6% with U251 CNS; 99.3% with PC-3 prostate. Further, the growth was 45.7% in the assay on SK-MEL-5 melanoma; 4% (active) in the assay on UACC-62 melanoma; 19.4% in the assay on LOX IMVI melanoma; 3.09% (active) with SK-MEL-28 melanoma; 46% in the assay on EKVX NSCLC; 49.5% in the assay on SN12C renal. Further, the growth in the assay on UO-31 renal was 15%; with TK-10 renal, 36.4%; with ACHN renal, 49.5%; with CAKI-1 renal, 40.8%; in the assay on A498 renal, -33% (active); in the assay on CCRF-CEM leukemia, 101%. For the same molecule, in the assay with MOLT-4 leukemia, the growth is 76.6%.

(Values after PubChem BioAssay (NCI).)
